# Pf Dd2 inh – P. falciparum Dd2 growth inhibition | 2.3% of 94,000 active | activity change, % at 10 µM | SYBR Green, 72 h; active compounds read low; in the data active = activity change below about -80%
# T cruzi growth – blocks T. cruzi growth in NIH3T3 culture; T. cruzi beta-gal in NIH3T3, GalScreen luminescence, 90 h; inhibition, % at 8.34 µM; 5.9% of 77,000 active; AID 624255;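 active = mean inhibition above about 93%, with at least 55% of replicates each passing it, limit read from the data, passing the limit was not always enough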
# C diff HTS – C. difficile growth inhibition; Clostridium difficile clinical isolate growth, OD600, 24 h; active compounds read low; growth activity, negative = inhibition, % at 16 µg/mL (by protocol); 0.25% of 86,000 active;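 active = mean growth activity at or below -80% and every replicate also at or below -80%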;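 note: 0% = DMSO wells and -100% = levofloxacin 16 µg/mL wells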
# The depositor's hits bear a star; . = not tested or not shown; ! = not confirmed by another sample. Hits are enriched below; roughly 6.8% of the tested compounds scored in any of these assays.
SMILES,Pf Dd2 inh,T cruzi growth,C diff HTS
CC(C)NC(=O)N(C)C[C@H]1Oc2cc(C#Cc3cccc(F)c3)ccc2S(=O)(=O)N([C@H](C)CO)C[C@@H]1C,-43.3,4.5,6.0
Cc1ccc(S(=O)(=O)N(C)C[C@@H]2OCCCC[C@H](C)Oc3ccc(NC(=O)Nc4ccc(C(F)(F)F)cc4)cc3C(=O)N([C@@H](C)CO)C[C@@H]2C)cc1,-85.0*,.,4.4
Cc1noc(C)c1NC(=O)Nc1ccc2c(c1)C(=O)N([C@H](C)CO)C[C@H](C)[C@H](CN(C)C(=O)c1ccccc1)OCCCC[C@@H](C)O2,30.9,-73.0,-3.3
CC(C)NC(=O)N1CCCCN2[C@H](C1)[C@@H](c1ccc(Br)cc1)[C@@H]2CO,36.3,47.4,-6.6
O=C(C[C@@H]1CC[C@@H](NC(=O)Nc2ccccc2)[C@@H](CO)O1)NCc1cccc(F)c1,-2.7,.,-1.3
C/C=C/c1cnc2c(c1)C(=O)N([C@H](C)CO)C[C@H](C)[C@@H](CN(C)C(=O)NC1CCCC1)O2,3.5,32.3,17.9
C[C@@H]1CCCCO[C@H](CN(C)Cc2ccccc2)[C@H](C)CN([C@@H](C)CO)C(=O)c2cc(NS(C)(=O)=O)ccc2O1,-31.4,56.5,2.0
C[C@@H]1CN([C@@H](C)CO)C(=O)c2cc(C3=CCCCC3)cnc2O[C@@H]1CN(C)C(=O)Cc1ccccc1,.,89.4,12.4
CCCc1cn(CC[C@H]2CC[C@H](NS(=O)(=O)c3ccc(-c4ccccc4)cc3)[C@@H](CO)O2)nn1,-88.9*,-31.5,2.0
C[C@H](CO)N1C[C@H](C)[C@H](CN(C)C(=O)Nc2ccc3c(c2)OCO3)OCc2ccccc2-c2c(n(C)c3ccccc23)C1=O,-84.7*,92.3,-1.9
N#Cc1cccc(-c2ccc(C3[C@@H]4CN(Cc5ccccc5)C[C@H]3N4)cc2)c1 (stereo partly specified),-90.7*!,.,34.1
COc1ccc(S(=O)(=O)Nc2ccc3c(c2)C(=O)N([C@@H](C)CO)C[C@H](C)[C@H](CN(C)Cc2ccc(Cl)c(Cl)c2)O3)cc1,1.6,114.1,14.0
C[C@H](CO)N1C[C@H](C)[C@@H](CN(C)Cc2ccccc2)Oc2cc(/C=C/c3ccccc3)ccc2S1(=O)=O,-56.3,70.3,0.5
CCCC(=O)Nc1ccc2c(c1)C(=O)N(C)C[C@@H](OC)[C@H](C)CN(C(=O)c1cnccn1)[C@@H](C)CO2,21.1,32.5,-2.4
C[C@H](CO)N1C[C@H](C)[C@@H](CN(C)Cc2ccc(Oc3ccccc3)cc2)Oc2ncc(-c3cncnc3)cc2C1=O,-32.9,.,.
C[C@@H]1CN([C@H](C)CO)C(=O)c2cccc(NC(=O)c3nc4ccccc4s3)c2O[C@H]1CN(C)C(=O)Nc1ccc2c(c1)OCO2,-81.9*,58.7,.
Cc1ccc(S(=O)(=O)N(C)C[C@H]2OCCCC[C@H](C)Oc3ccc(NC(=O)c4ccccc4)cc3C(=O)N([C@@H](C)CO)C[C@H]2C)cc1,-86.2*,-40.3,.
COc1ccc(NC(=O)Nc2ccc3c(c2)C(=O)N([C@@H](C)CO)C[C@H](C)[C@H](CN(C)S(=O)(=O)c2ccc(C)cc2)OCCCC[C@@H](C)O3)cc1,-86.1*,39.1,.
COc1ccc2c3c(n(C)c2c1)[C@H](CO)N(Cc1nccs1)CC31CN(C(C)=O)C1,-27.3,.,6.7
C[C@H](CO)N1C[C@H](C)[C@@H](CN(C)C(=O)c2ccccc2)OCCCC[C@H](C)Oc2ccc(NC(=O)c3ccncc3)cc2C1=O,-0.8,11.2,-3.5
C[C@@H]1CN([C@H](C)CO)C(=O)c2c(c3ccccc3n2C)-c2ccccc2CO[C@@H]1CN(C)C(=O)Nc1ccc(-c2ccccc2)cc1,-82.6*,.,-2.6
C[C@H]1CN([C@@H](C)CO)C(=O)c2cccc(NS(=O)(=O)c3cn(C)cn3)c2O[C@H]1CN(C)Cc1ccc(C(F)(F)F)cc1,4.2,33.8,1.6
C[C@H]1CN([C@@H](C)CO)C(=O)Cc2cc(NC(=O)Nc3ccc(C(F)(F)F)cc3)ccc2O[C@@H]1CN(C)C(=O)Nc1ccc2c(c1)OCO2,-92.5*,.,3.5
C[C@H]1CN([C@@H](C)CO)C(=O)c2cc(C3=CCCC3)cnc2O[C@H]1CN(C)C(=O)c1ccncc1,21.4,.,58.9
CC(=O)N(C)C[C@@H]1Oc2cc(C#Cc3cccc(F)c3)ccc2S(=O)(=O)N([C@@H](C)CO)C[C@@H]1C,-28.0,43.5,7.0
SMILES,Pf Dd2 inh,T cruzi growth,C diff HTS
C[C@H](CO)N1C[C@H](C)[C@H](CN(C)C(=O)C2CCCCC2)Oc2ncc(C#CCc3ccccc3)cc2C1=O,-48.9,80.2,18.2
COc1ccc(CN(C)C[C@H]2OCCCC[C@H](C)Oc3ccc(NC(=O)Nc4ccccc4)cc3C(=O)N([C@@H](C)CO)C[C@@H]2C)cc1,25.0,106.3,3.9
C[C@H]1CN([C@@H](C)CO)C(=O)c2cccc(NC(=O)C3CC3)c2O[C@H]1CN(C)C(=O)Nc1ccc2c(c1)OCO2,-26.3,32.2,-4.5
COc1ccccc1-c1cn(CC[C@H]2CC[C@H](NC(=O)C3CCC3)[C@H](CO)O2)nn1,9.9,.,-2.5
C[C@H](CO)N1C[C@H](C)[C@H](CN(C)S(C)(=O)=O)Oc2c(NC(=O)CCCCCC(=O)Nc3ccccc3N)cccc2C1=O,27.6,.,14.6
COc1ccc(S(=O)(=O)Nc2ccc3c(c2)C(=O)N([C@H](C)CO)C[C@@H](C)[C@@H](CN(C)S(=O)(=O)c2ccc(C)cc2)OCCCC[C@H](C)O3)cc1,-81.4*,.,.
CCCC#Cc1ccc2c(c1)O[C@H](CN(C)Cc1ccccn1)[C@H](C)CN([C@@H](C)CO)S2(=O)=O,.,58.7,-7.3
O=C(C[C@@H]1C[C@@H]2c3cc(NC(=O)c4cccnc4)ccc3O[C@@H]2[C@H](CO)O1)NCc1cccc(F)c1,8.3,-14.6,-2.1
Cn1cnc(S(=O)(=O)N2CC[C@@H]3[C@H](CO)Nc4ccc(-c5ccc(F)cc5)cc4[C@@H]32)c1,-11.7,51.3,-5.6
C[C@@H]1CN([C@@H](C)CO)C(=O)c2cc(C3=CCCCC3)cnc2O[C@H]1CN(C)C(=O)Cc1ccncc1,-18.7,.,2.3
COc1ccc(CN(C)C[C@H]2Oc3c(NC(=O)Nc4ccc(OC)cc4)cccc3C(=O)N([C@H](C)CO)C[C@@H]2C)cc1,-8.2,19.9,-8.4
C[C@@H]1CN([C@@H](C)CO)C(=O)c2c(c3ccccc3n2C)-c2ccccc2CO[C@@H]1CN(C)C(=O)Nc1ccc(-c2ccccc2)cc1,-88.0*,.,-5.5
CCCc1cn(CC[C@@H]2CC[C@@H](NS(=O)(=O)c3ccc(-c4ccccc4)cc3)[C@H](CO)O2)nn1,-93.3*,59.3,-2.4
O=C(C[C@H]1CC[C@H]2[C@@H](COC[C@@H](O)CN2C(=O)c2ccncc2)O1)NCc1ccc(-c2ccccc2)cc1,-9.2,-11.0,1.3
C[C@@H]1CN([C@@H](C)CO)C(=O)c2cccc(N(C)C)c2O[C@@H]1CN(C)C(=O)Nc1cccc2ccccc12,-83.0*,63.0,-1.6
C[C@@H]1CN([C@H](C)CO)C(=O)c2cccc(NC(=O)CCCCCC(=O)Nc3ccccc3N)c2O[C@@H]1CN(C)S(=O)(=O)c1ccccc1,-89.0*,.,-6.8
C[C@H](CO)N1C[C@H](C)[C@@H](CN(C)S(=O)(=O)c2cccs2)OCCCC[C@H](C)Oc2ccc(NC(=O)NC3CCCCC3)cc2C1=O,-45.7,76.1,8.0

# Source: PubChem BioAssay
